Screens: PubChem BioAssay, National Center for Advancing Translational Sciences (NCATS)
Giardia kill: Giardia lamblia killing. 340,000 tested, 0.15% active. Giardia lamblia trophozoite viability. activity change, % at 7.66 µM, hits read low; in the data active = activity change below about -80%; inconclusive = between about -30% and that limit;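 note: parasites exposed to compound for two days anaerobically before the ATP read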
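Viability, read as ATP luminescence: trophozoites at 100 cells/well, compound added, 48 hrs anaerobic at 37 deg C, then 15-30 min room-temperature development before reading.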
Sfp PPTase inh: inhibitors of Bacillus subtilis Sfp phosphopantetheinyl transferase. Biochemical Sfp PPTase activity, qHTS. 310,000 tested, 3.5% active. Potency, µM, without a hit: largest response in the series, negative = inhibition, hits mostly inhibitors. Q9F4F7;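 note: the enzyme is Sfp with the accession as filed and its product quenches rhodamine fluorescence; potency is the fitted concentration of half-maximal effect; 0% = enzyme reaction without inhibitor and -100% = no enzyme wells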
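Step 1, compound plus 15 nM Sfp-PPTase, 15 min, room temperature. Step 2, add rhodamine-CoA (5 uM) and BHQ-2-YbbR (12.5 uM). Step 3, read 525/598 nm fluorescence at 0 and 30 min.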
FBPA coupling cs: counter-screen for Giardia aldolase inhibitors: coupling enzyme system; coupling enzyme system counterscreen, AmpLite Red fluorescence; activity change, negative = inhibition, % at 58.2 µM, hits read low; 290,000 tested, 0.67% active; in the data active = activity change below about -30%
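Compounds tested against the coupling enzymes alone at 57.5 uM final; readout was AmpLite Red fluorescence (525/598 nm) after 20 min at RT.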
ELG1 DNA repair: ELG1-dependent DNA repair inhibition. HEK293T ELG1-luciferase reporter, luminescence, 16 h; DNA damage induced by 5-fluorouridine. Potency, µM (top dose mostly 46.1 µM), without a hit: at the highest dose activity change, negative = inhibition, hits mostly inhibitors. 330,000 tested, 2.3% active. AID 504467; note: potency is the fitted concentration of half-maximal effect; nearly all actives have a fitted effect of over 55% in size
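Luminescence from the luciferase reporter, measured 30 min after ONE-Glo reagent at room temperature, was the read-out. Beforehand, 2,000 cells per well were exposed for 16 hr at 37 °C to 5-fluorouridine together with compound or vehicle.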
* hit, by the source's call; ? = inconclusive; . = no result shown; ! = a repeat was not active. An excerpt weighted towards active compounds, which were near 5.5% of everything screened. Unless noted, calls come from the whole dose curve; as a rule, active = well fitted curve in the direction sought with a large enough effect; inconclusive = small, poorly fitted or top-dose-only effect, or another doubt; inactive = no such curve, though single readings can be large; an effect the other way counts as inactive or inconclusive. Unless noted, % is set by controls: 0 for no effect and ±100 for the full control effect.

SMILES | Giardia kill | Sfp PPTase inh | FBPA coupling cs | ELG1 DNA repair
CN[C@]1(C)[C@H]2CC[C@@H](C2)C1(C)C | . | 2.1% | 1.1 | .
CN(CC(=O)Nc1ccccc1Cl)C(=O)c1cc(C2CC2)nn1-c1ccccc1 | 16.4 | . | . | -8.0%
c1csc(CNc2cc(-c3ccoc3)ncn2)c1 | . | 31.6µM* | 0.3 | .
Oc1ccccc1C(=S)N1CCN(c2cccc(Cl)c2)CC1 | 16.7 | 15.8µM* | 4.5 | -4.4%
COCCN1C(=O)N[C@@H](CCc2ccccc2)C(C(=O)OC)=C1C | . | -5.6% | 6.5 | .
C[C@H](CO)N1C[C@H](C)[C@@H](CN(C)C(=O)Nc2ccc(C(F)(F)F)cc2)Oc2c(NC(=O)Nc3ccc(C(F)(F)F)cc3)cccc2C1=O | -26.4 | . | . | 16.4µM*
CC(=O)OCC(NC(=O)C(CCCCNC(=O)OCc1ccccc1)NC(=O)OC(C)(C)C)C1OC(n2cc(F)c(=O)[nH]c2=O)C(OC(C)=O)C1OC(C)=O (stereo not given) | 8.6 | 21.0% | 5.7 | .
CCOC(=O)CC(NC(=O)c1cc2cccc(OC)c2oc1=O)c1cccc([N+](=O)[O-])c1 (stereo not given) | -19.0 | 50.1µM* | -2.0 | -10.1%
O=C1NC(=Nc2ccc(O)cc2)S/C1=C/c1ccco1 | 3.9 | -1.2% | 1.3 | 10.2%
O=C(c1ccccc1)C(CN1CCCCC1)c1ccccc1 (stereo not given) | 2.6 | . | . | .
O=C1OC2(c3cc(I)c(O)c(I)c3Oc3c2cc(I)c(O)c3I)c2c(Cl)c(Cl)c(Cl)c(Cl)c21 | . | ? | 2.4 | .
COC(=O)C(NC(=O)CCc1nnc2ccc(N3CCCCC3)nn12)C(C)C (stereo not given) | -8.5 | 9.6% | 0.1 | ?
COc1cc(/C=C2/S/C(=N/S(=O)(=O)c3ccccc3)NC2=O)c([N+](=O)[O-])cc1OC | -8.4 | 79.4µM* | 13.5 | 6.9%
CC1CCCCN1CC(=O)Nc1ccc(N2CCCCCC2)cc1 (stereo not given) | 4.7 | 44.7µM* | -15.0 | 7.2%
O=C(CC1SC(N2CCCC2)=NC1=O)Nc1ccc(C(=O)NCc2ccc(F)cc2)cc1 (stereo not given) | 34.8 | . | . | 15.1%
COc1cc(/C=C2\C(=O)ON=C2c2ccccc2)cc(OC)c1OC | 0.3 | 50.1µM* | 3.2 | ?
CCOC(=O)c1sc(NC(=O)c2ccc(S(=O)(=O)N3CCOCC3)cc2)nc1-c1ccccc1 | 28.1 | -8.2% | 1.7 | 25.9µM*
COc1ccc(-c2cn3nc(SCC(=O)NCC4CCCO4)ccc3n2)cc1 (stereo not given) | -3.1 | 6.1% | . | ?
Cc1cccc(C(=O)Nc2ccc(C(=O)N/N=C/c3ccco3)cc2)c1 | -3.7 | . | . | .
CC(=O)c1ccc(OCCCC(=O)Nc2cc(S(=O)(=O)N(C)C)ccc2C)cc1 | 6.6 | 11.7% | 2.5 | -5.1%
CCOC(=O)CN1C(=O)S/C(=C/c2ccc(N3CCCCC3)o2)C1=O | -8.7 | 14.1µM* | -21.7 | 13.8%
O=C1N/C(=N\S(=O)(=O)Cc2ccccc2)S/C1=C/c1cc([N+](=O)[O-])ccc1O | 8.6 | 28.2µM* | 12.3 | 5.5%
S=c1[nH]nc(COc2ccc3c(c2)OCO3)n1-c1ccccc1 | -12.2 | 39.8µM* | 0.6 | 2.3%
O=C(COc1ccc(C(=O)c2ccc(F)cc2)cc1)Nc1cccc(S(=O)(=O)N2CCOCC2)c1 | -21.9 | . | . | 23.1µM*
COc1ccc(CNc2ncnc3ccc(-c4cccc(C#N)c4)cc23)c(OC)c1 | . | 19.3% | -2.2 | .
SMILES | Giardia kill | Sfp PPTase inh | FBPA coupling cs | ELG1 DNA repair
O=C(CCC1CCCCC1)NCCN1C2=NC[C@H](Cc3ccc(O)cc3)N2C[C@H]1Cc1ccc(O)cc1 | -2.6 | ? | -9.1 | 14.1%
C(=C/c1ccccc1)/CN1CCN(C(c2ccccc2)c2ccccc2)CC1 | . | 14.8% | 1.4 | .
O=C(COc1cccc(Br)c1)Nc1ccc(N2CCOCC2)cc1N1CCOCC1 | -23.7 | . | . | -12.0%
CN1CCc2c(n(CC(O)CN(CCO)CCO)c3ccccc23)C1=O (stereo not given) | -2.7 | ? | -50.6* | -20.9%
O=C(c1ccccc1)[C@@H]1[C@@H]2C(=O)N(c3ccc(F)cc3)C(=O)[C@@H]2C2CCCN21 (stereo not given in full) | -17.1 | 89.1µM* | 1.5 | ?
COc1ccc(-c2csc(NC3=NCCCCC3)n2)cc1 | -5.4 | -16.5% | 2.1 | ?
CC1(C(=O)CSc2ncn[nH]2)CCC(=O)O1 (stereo not given) | . | 56.2µM* | 0.6 | -1.3%
COc1cc2c(cc1OC)-c1cc(=Nc3c(C)cc(C)cc3C)n(C)c(=O)n1CC2 | -8.9 | 70.8µM*! | 0.3 | .
O=C(COc1ccccc1)N[C@@H]1c2ccccc2CC[C@@H]1O | -15.1 | . | . | -1.9%
Cc1ccccc1OCC(O)Cn1c(SC(C)C)nc2c1c(=O)[nH]c(=O)n2C (stereo not given) | -1.5 | 56.2µM* | 1.1 | ?
COc1ccccc1CCn1c(=O)c(-c2cc(F)cc(F)c2)nc2cncnc21 | . | -17.9% | -1.2 | .
COC(=O)CSc1nc(-c2ccc(C)cc2)c2c(c1C#N)CCCC2 | 27.7 | ? | 4.4 | 1.4%
COc1ccc(OC)c(-c2nc(CN3CCN(C(=O)c4ccco4)CC3)c(C)o2)c1 | -22.4 | 0.8% | . | -3.5%
O=C1c2ccccc2NC(c2ccc(OCc3ccccc3)c(OCc3ccccc3)c2)N1Cc1ccco1 (stereo not given) | -18.3 | . | . | .
COc1ccc(NC(=O)N2CC[C@@]3(CCCN(C(=O)c4ccncc4)C3)C2)cc1 | . | 24.4% | 1.1 | .
Cc1nc(C)c(-c2ccc(SCc3cccc(F)c3)nn2)s1 | -8.9 | -21.4% | 1.2 | ?
COc1ccc(-c2c(C#N)c(SCC(N)=O)nc3c2CCCC3)cc1 | -0.4 | -1.8% | -0.1 | -14.1%
c1ccc(-c2cn(-c3ccccc3)c3[n+]2CCCS3)cc1 | 9.8 | 13.3% | -1.6 | 20.6µM*
O=C(/C=C/c1cccs1)NNC(=O)c1ccccc1 | -6.9 | . | . | ?
O=Cc1sc(=O)n(Cc2cccc(C(=O)O)c2)c1Cl | -1.9 | 44.7µM* | 14.2 | 0.0%
O=S(=O)(c1ccc2nc(-c3ccco3)c(-c3ccco3)nc2c1)N1CCOCC1 | -7.1 | 10µM* | -44.7* | 16.4µM*
COc1ccccc1OCCNC(=O)c1ccc(C)c(S(=O)(=O)N2CCOCC2)c1 | 4.3 | . | . | ?
CC1Cc2ccccc2N1C(=O)CSc1nc(-c2ccccc2)cs1 (stereo not given) | 10.1 | 3.6% | -5.9 | -2.9%
Oc1cccc(C(=S)N2CCCCC2)c1 | 4.0 | 22.4µM* | 1.0 | ?
O=C(NC(=S)NC(c1ccccc1)c1ccncc1)c1ccccc1 (stereo not given) | -14.4 | 11.3% | -2.4 | 18.4µM*
SMILES | Giardia kill | Sfp PPTase inh | FBPA coupling cs | ELG1 DNA repair
Nc1c(C(=O)O)sc2nc3c(cc12)CCCC3 | 6.1 | -14.9% | 0.3 | 13.6%
CCOC(=O)c1nn(-c2ccc(C)c(C)c2)c(=O)c2c(N)scc12 | 14.3 | 8.91µM* | -48.7* | 3.2%
O=C(c1ccc([N+](=O)[O-])o1)N1CCc2ccccc2C1 | -86.0* | 9.5% | 0.8 | -9.0%
O=C(N/N=C1/C[C@@H](O)[C@@H](O)[C@@H]2[C@H]3C(=O)N(c4ccc(F)cc4F)C(=O)[C@@H]3CC[C@H]12)OCc1ccccc1 | . | -12.4% | 2.7 | .
CSCC[C@H](NC(=O)c1ccc(NC[C@@H](N)CS)cc1-c1ccccc1)C(=O)O | . | ? | 0.1 | .
O=C(CCS(=O)(=O)c1ccc(Cl)cc1)Nc1ccccc1Br | -20.6 | 7.4% | 3.9 | -5.9%
CN1CCN(CC(=O)Nc2ccccc2Sc2ccccc2)CC1 | -8.5 | 79.4µM* | 4.6 | 0.1%
OCC1CCN(Cc2cn(Cc3ccccc3)nc2-c2cc3ccccc3o2)CC1 | 1.9 | 8.0% | -0.7 | -13.3%
CC1CCc2c(sc(NC(=O)CCC(=O)O)c2C(=O)NC2CC2)C1 (stereo not given) | -0.2 | 8.91µM* | . | -3.3%
C=CCSc1nc2sc(C)c(C)c2c(=O)n1CC=C | -10.2 | 50.1µM* | 1.8 | ?
N#CC1=C(N)Oc2c(ccc3ccccc23)C1c1cccs1 (stereo not given) | 6.1 | 50.1µM* | -29.3 | ?
CCOC(=O)c1c(NC(=O)CN2CCOCC2)sc2c1CC(C)(C)OC2 | -14.2 | -25.5% | -5.4 | 8.2µM*
Cc1nc(CCN2C(=O)c3ccccc3C2=O)cs1 | -1.8 | 79.4µM* | 0.0 | 9.8%
